± gives the standard deviation. The full ranking holds about 8,200 sequences; the median of “pre-steady-state target cleavage rate” is about 0.024, and the highest 2% start at about 1.3. The list comes from a sample in which the highest values are over-represented; it also holds similar and randomly drawn sequences.
Test system: MIWI (PIWIL1) piRISC loaded with L1MC piRNA (30 nt)
Test: pre-steady-state target cleavage rate (min^-1); MIWI and MILI are mouse PIWI proteins and EfPiwi is from a freshwater sponge; tags in brackets are library labels; higher = faster piRNA-guided slicing of the target
Conditions: guide: L1MC piRNA 5'p-UAACUAAAUACUAUGCAAGCUGUAGGUCCU
Method: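 Cleave-'n-Seq: a library of target RNAs (target site embedded in constant flanks, ACAGCATTCCGCGTTAGTGATATCCG... 5' flank; DNA-blocked outside the site) at 0.1 nM was incubated with 1 nM active mouse MILI or MIWI piRISC (synthetic 5'-monophosphorylated piRNA guide) with or without 500 nM mouse GTSF1 at 33 °C for 1 min to 16 h. Uncleaved targets were sequenced and normalised to non-target controls, and the pooled three trials were fitted to a burst-and-steady-state model to give the pre-steady-state cleavage rate (min^-1; k3 is constrained to at most 1e-4). Sequence is the target site only; target names encode pairing extent (gX:gY) and contiguous / 1-mismatch / 2-mismatch / bulge geometry. Fits with R² ≤ 0 are excluded.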

[1] = auxiliary factor: 500 nM mouse GTSF1
[2] = auxiliary factor: none (no GTSF1)

| Sequence | pre-steady-state target cleavage rate [1] | pre-steady-state target cleavage rate [2] |
| --- | --- | --- |
| UCCUGGAUGUGCAUGCAUUGUAUUUAGUUA | 0.00495 ± 0.0033 | – |
| UCGACCUACGCUUGCAUAGUAUUUAGUUA | 1.45 ± 0.052 | 0.0463 ± 0.0093 |
| UCGUCCUACAGCUUGCAUAGUAUUUAGUAA | 0.82 ± 0.037 | 0.0372 ± 0.0076 |
| AGCACCUACAGCUUGCAUAGUAUUUAGUUA | 1.19 ± 0.16 | 0.246 ± 0.073 |
| AGGCACCUACAGCUUGCAUAGUAUUUAGUUA | 2.18 ± 0.8 | 2.2 ± 1.8 |
| UCCUCACUACAGCUUGCAUAGUAUUUAGUUA | 0.676 ± 0.03 | 0.0551 ± 0.0082 |
| UCCUCCUACAGCUUGCAUACUAUUAAGUUA | 0.147 ± 0.022 | 0.00892 ± 0.0014 |
| AGCACCUAGAGCUUGCAUAGUAUUUAGUUA | 1.47 ± 0.37 | 0.00468 ± 0.0035 |
| UCCACCUACAGCUUGCAUAGUAUUUCAGUUA | 0.691 ± 0.081 | 0.0139 ± 0.0037 |
| AGGACCUACAGCAUGCAUAGUAUUUACAAA | 0.526 ± 0.066 | 0.00349 ± 0.0032 |
| UCCUGGAUGUCCUUGCAUACUAUUUAGUUA | 0.0164 ± 0.0047 | 0.00616 ± 0.0016 |
| UCCUGGAUGUGCUUGCAUUGUUUUUAGUUA | 0.0048 ± 0.0031 | – |
| UCGACCUACAGCCUGCAUAGUAUUUAGUUA | 1.41 ± 0.038 | 0.0857 ± 0.015 |
| UGGACCUACAGCUUGCAUAGUAUUAAGUUA | 0.719 ± 0.06 | 0.0363 ± 0.006 |
| UCGAACCUACAGCUUGCAUAGUAUUUAGUUA | 1.37 ± 0.046 | 0.0781 ± 0.016 |
| UGGACCUACAUCUUGCAUAGUAUUUAGUUA | 1.38 ± 0.043 | 0.0737 ± 0.012 |
| UGGCCCUACAGCUUGCAUAGUAUUUAGUUA | 1.39 ± 0.11 | 0.0833 ± 0.015 |
| UGGAGGUACAGCUUGCAUAGUAUUUUCAAA | 0.0674 ± 0.014 | 0.00316 ± 0.0017 |
| AGGACCUGCAGCUUGCAUAGUAUUUAGUUA | 1.38 ± 0.088 | 0.0689 ± 0.014 |
| UCCUGGUACUCGUUGCAUAGUAUUUAGUAA | 0.0165 ± 0.0088 | – |
| UCCUGGAUGUCGUGCAUAGUAUUUAGUUA | 0.031 ± 0.0083 | 0.00348 ± 0.0032 |

| Sequence | pre-steady-state target cleavage rate [1] | pre-steady-state target cleavage rate [2] |
| --- | --- | --- |
| UCCUGGAUGUGCUUGCAUAGUAUUUUGUAA | 0.0569 ± 0.016 | 0.00775 ± 0.0023 |
| UCCUGGUACAGGAAGCAUAGUAUUUAGUAA | 0.0592 ± 0.011 | – |
| UCCUGGAACACUUGCAUAGUAUUUAGUUA | 0.596 ± 0.032 | 0.0132 ± 0.0044 |
| UCCUCCAACAGCAUGCAUAGUAUUUAGUUA | 1.11 ± 0.051 | 0.0217 ± 0.0039 |
| UCCUGGAUCAGCUUGCUUAGUUUUUAGUUA | 0.0882 ± 0.01 | 0.0125 ± 0.0034 |
| UCCUGGAACUCCUUGCAUAGUAUUUAGUUA | 0.46 ± 0.048 | 0.00821 ± 0.0033 |
| UCGACCUACUGCAUGCAUAGUAUUUAGUUA | 1.33 ± 0.056 | 0.0324 ± 0.0055 |
| UCGUCCUACAGCAUGCAUAGUAUUUAGUUA | 1.26 ± 0.047 | 0.0282 ± 0.0049 |
| UCCUGGAUGUCGAACCAUAGAUUUAGUUA | < 0.0001 | – |
| UCCACCUACUGCUUGGAUAGUAUUUAGUUA | 1.14 ± 0.049 | 0.0503 ± 0.0082 |
| UGCGACCUACAGCUUGCAUAGUAUUUAGUUA | 1.41 ± 0.057 | 0.0975 ± 0.02 |
| UGGACCUAGAGCUUGCAUAGUAUUUAGAAA | 0.296 ± 0.034 | 0.0101 ± 0.0034 |
| UCGACCUACAGCUUGAUAGUAUUUAGUUA | 1.08 ± 0.067 | 0.00731 ± 0.0024 |
| ACGACCUACAGCUUGCAAAGUAUUUAGUUA | 1.56 ± 0.057 | 0.0528 ± 0.011 |
| UCCUGCUACAGCUUGCAUAGAAAUUAGUUA | 0.2 ± 0.021 | 0.00609 ± 0.0021 |
| UCCUGGAUGUCGAAGGAUAGUAUUUUGUUA | – | < 0.0001 |
| UGGACCUACAGCAUGCUUAGUAUUUAGUUA | 0.877 ± 0.056 | 0.0147 ± 0.0037 |
| UCGACCUAGAGCUUGCAUAGUAUUUAGAAA | 0.441 ± 0.048 | 0.00689 ± 0.0021 |
| UCGACCAACAGCUAGCAUAGUAUUUAGUUA | 1.08 ± 0.046 | 0.0286 ± 0.0073 |
| UCCUCGAUCAGCUUGCAUAGUAUUUAGUAA | 1.06 ± 0.048 | 0.04 ± 0.0086 |
| UCCUGCUACUGCUUGGAUAGUAUUUAGUUA | 0.969 ± 0.077 | 0.0353 ± 0.0055 |

| Sequence | pre-steady-state target cleavage rate [1] | pre-steady-state target cleavage rate [2] |
| --- | --- | --- |
| UGGACCCUACAGCUUGCAUAGUAUUUAGUUA | 1.42 ± 0.074 | 0.0808 ± 0.015 |
| UCGACCUACAGCUUGACAUAGUAUUUAGUUA | 0.952 ± 0.072 | 0.00438 ± 0.0026 |
| UCCUGGAUCAGCUUGCAUAGUAUUUUAGUUA | 0.979 ± 0.05 | 0.0222 ± 0.0046 |
| UCGACCUACAGCUUGCAUAGUUAUUACAAA | 0.115 ± 0.035 | – |
| UCCUGGAUGUGCUUGCAUAGUAUUUAGGUA | 0.0938 ± 0.016 | 0.0113 ± 0.0031 |
| UCCUGCUACAGCUCGCAUAGUAUUUAGUUA | 1.14 ± 0.062 | 0.0391 ± 0.0067 |
| UCCUGCUACAGCUUGCAUAGUCUUUAGUUA | 0.279 ± 0.034 | 0.0195 ± 0.0047 |
| ACGACCUACUGCUUGCAUAGUAUUUAGUUA | 1.51 ± 0.054 | 0.0792 ± 0.013 |
| UCCUGCAACAGCUUGGAUAGUAUUUAGUUA | 1.24 ± 0.1 | 0.0688 ± 0.012 |
| UCCUGGAUGAGCUAGCAUAGUAUAUAGUUA | 0.194 ± 0.031 | 0.00454 ± 0.0041 |
| UCGACAUACAGCUUGCAUAGUAUUUAGUUA | 1.38 ± 0.043 | 0.071 ± 0.012 |
| UGGACCUACAGCUUUGCAUAGUAUUUAGUUA | 1.43 ± 0.11 | 0.0449 ± 0.011 |
| UGGACCAACAGCUUGCAUAGUAUUUAGUUA | 1.35 ± 0.047 | 0.0769 ± 0.013 |
| UCCUGGAUGUGCUUGGAUAGUAUUAAGUUA | 0.0897 ± 0.022 | 0.00634 ± 0.0041 |
| UCGACUUACAGCUUGCAUAGUAUUUAGUUA | 1.56 ± 0.045 | 0.0755 ± 0.013 |
| AGGACGAACAGCUUGCAUAGUAUUUACAAA | 0.245 ± 0.037 | 0.00641 ± 0.0027 |
| AGGACCUACAGCUUGCAUAGUAAUUAGAAA | 0.475 ± 0.071 | 0.00445 ± 0.0038 |
| AGGUCCUACAGCUUGGAUAGUAUUUAGUUA | 1.39 ± 0.072 | 0.079 ± 0.014 |
| UCCUGGAUGAGCAAGCAUAGUAUUUAGUAA | 0.0379 ± 0.01 | – |
| UCCUGGAACACCUUGGAUAGUAUUUAGUUA | 0.286 ± 0.038 | 0.00651 ± 0.0022 |
| AGGACCUACAGCUGUGCAUAGUAUUUAGUUA | 1.29 ± 0.063 | 0.0583 ± 0.012 |

| Sequence | pre-steady-state target cleavage rate [1] | pre-steady-state target cleavage rate [2] |
| --- | --- | --- |
| UGGACCUACACGUUGCAUAGUAUUUACAAA | 0.103 ± 0.013 | – |
| UCCUGCUACAGCAUGCAUAGUAAUUAGUUA | 0.73 ± 0.077 | 0.00723 ± 0.0026 |
| UCCUGGAUGAGAUUGCAUAGUAUUUAGUUA | 0.117 ± 0.011 | 0.00369 ± 0.0027 |
| UGGACGUACAGCUUGCAUAGUAUUUUCAAA | 0.213 ± 0.034 | 0.00471 ± 0.0022 |
| UGGACCUACUGCUUGCAUAGUAUUUAGUAA | 0.708 ± 0.039 | 0.0421 ± 0.008 |
| UCCUGGAUGUCGUUGCAUAGUAUUUAGUUUA | 0.022 ± 0.0057 | 0.00499 ± 0.003 |
| UCCACCUACAGCUUGCAUAGUAUUUAGGUA | 0.3 ± 0.054 | 0.00404 ± 0.0029 |
| UGGACCUACGCUUGCAUAGUAUUUAGUUA | 1.4 ± 0.081 | 0.046 ± 0.008 |
| UCGACCUACAGCUACCAUAGUAUUUAGUAA | 0.355 ± 0.037 | – |
| UCCUGGAACAGGUUGCAUAGUAUUUAGAAA | 0.362 ± 0.043 | – |
| UGGACCUACACUUGCAUAGUAUUUAGUUA | 1.33 ± 0.082 | 0.045 ± 0.0091 |
| UCCACCUACAGCAAGCAUAGUAUUUAGUAA | 0.507 ± 0.042 | – |
| UCCUCCUACAGCUUGCAUACUAUUUAGAUA | 0.0831 ± 0.015 | 0.0075 ± 0.0022 |
| UCCACCUACUGCUUGCAUAGUAUUUAGAUA | 0.253 ± 0.043 | 0.0104 ± 0.0021 |
| UCCUGGAUCACGUUGCAUAGUAUUUAGUAA | 0.0198 ± 0.0044 | – |
| UCCUGGAACAGCUUGCAGUAGUAUUUAGUUA | 0.00503 ± 0.0043 | – |
| UCGACCUACAGCUUAGCAUAGUAUUUAGUUA | 1.59 ± 0.058 | 0.0251 ± 0.0054 |
| AGGACCUACAGCUUGCAUAUUAUUUAGUUA | 1.23 ± 0.074 | 0.0773 ± 0.017 |
| UCGGCCUACAGCUUGCAUAGUAUUUAGUUA | 1.21 ± 0.05 | 0.0767 ± 0.015 |

From the supplement of paper PMC10338343
